The campaign covered roughly 200,000 compounds. About 18,000 (9%) were called active. For the sample, actives were picked, then their nearest neighbours and some compounds at random. Values without a mark were called inactive. No stated cut-off is given here; in the data, active means inhibition above about 50%; inactive means the rest.
Assay: antileishmanial activity against promastigotes – primary screen (AID 1063);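 further: promastigotes grown with compound for 44 hours at 28 °C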
Settings: Leishmania major promastigotes, resazurin fluorescence viability; at 10 µM; stronger effect = higher value

Compound	inhibition
O=C(CN1CCN(C/C=C/c2ccccc2)CC1)Nc1ccc(F)cc1F	77.3% (active)
O=c1[nH]c(CN2CCOCC2)nc2scc(-c3ccccc3)c12	-8.93%
CCN(c1ccccc1)S(=O)(=O)c1ccc2[nH]c(=O)[nH]c2c1	-5.33%
CSc1ccccc1NC(=O)CN(C)CC(=O)Nc1cccc(Br)c1	18.6%
O=C(O)/C=C/c1cn(Cc2ccccc2)nc1-c1cccs1	-1.31%
COCCn1c(C)cc(C2=NNC(=Nc3ccc(F)cc3)SC2)c1C	-1.36%
O=C(CS(=O)(=O)c1ccccc1)Nc1ccc(S(=O)(=O)Nc2ccccn2)cc1	-6.61%
Cc1cccc(Nc2ccccc2C(=O)NCc2ccco2)c1C	38.2%
COc1cc(OC)c(C(=O)N2CCCC2)cc1OC	-1.38%
S=c1[nH]nc(-c2cccnc2)n1/N=C/C(Cl)=C\c1ccccc1	86% (active)
Cc1ccccc1N1C(=O)C(Oc2ccc(Cl)cc2)C1CNCC1CCCO1 (centres undefined)	14.7%
O=C(Nc1ccc(F)cc1)N1CCN(c2ccc(F)cc2)CC1	-0.19%
CCN(CC)S(=O)(=O)c1ccc(Cl)c(C(=O)NC(C)C(c2cccs2)N2CCCC2)c1 (centres undefined)	10.7%
CC(C)C(=O)NCc1cc(-c2ccc(Cl)cc2)no1	1.34%
O=C(Nc1ccc(Br)cn1)c1ccc([N+](=O)[O-])o1	100% (active)
COc1ccc(/C=C(/NC(=O)c2ccc(C)cc2)c2nc3ccccc3[nH]2)cc1OC	16.1%
Cc1ccc(S(=O)(=O)N(C)c2ccc(OCC(=O)NC3=NCCS3)cc2)cc1	1.37%
CCCOc1ccc(C2C(C(=O)c3ccc(C)o3)=C(O)C(=O)N2CCCn2ccnc2)cc1 (centres undefined)	-8.78%
C/C=C/C=C/C(=O)OCC(=O)Nc1ccc(Cl)cc1	0.85%
Cc1cc(CNC(=O)c2cccc([N+](=O)[O-])c2)c2ccccc2n1	9.74%
COc1cc(/C=C/C(=O)N2c3ccccc3Sc3ccc(C(F)(F)F)cc32)cc(OC)c1OC	81.2% (active)
CC(=O)NCCc1nc2cc(NC(=O)c3ccccc3)ccc2n1C	-4.08%

Compound	inhibition
Cc1ccc(NC(=S)N(CCCN2CCCC2)Cc2cccn2Cc2ccc(Cl)cc2)cc1	99.7% (active)
O=C(Nc1cccc(Cl)c1)c1cc([N+](=O)[O-])ccc1N1CCN(CCO)CC1	0.91%
COc1ccc2nc(/N=C(\N)NC(=O)Nc3ccccc3)nc(C)c2c1	99.9% (active)
Cc1nnc(SCc2cccc(Cl)c2)n(N)c1=O	9.66%
O=C(CO/N=C/c1ccc(OC(F)F)cc1)NCc1ccc(F)cc1	6.32%
COc1cc(Cl)c(S(=O)(=O)n2cnc(C)c2)cc1Cl	2.35%
CC(C)(C)NCCCOc1ccc(Cl)cc1C(C)(C)C	100% (active)
CC(C)(C)n1nnnc1C(c1cccs1)N(Cc1cccnc1)CC1CCCO1 (centres undefined)	18.7%
CCOc1ccc(C(CC(=O)O)NC(=O)C23CC4CC(CC(C4)C2)C3)cc1OC (centres undefined)	3.74%
Cc1cc(Cl)ccc1OCCCC(=O)NCc1ccccn1	5.49%
NS(=O)(=O)c1ccc(NC(=S)NNC(=O)c2cccs2)cc1	-4.08%
CCCN(CC(=O)Nc1ccc(C(N)=O)cc1)CC(=O)Nc1ccccc1C	7.98%
Cc1cc(C)c(S(=O)(=O)N2CCOCC2)cc1C	0.43%
Fc1ccc(N2CCN(Cc3cnc(Oc4ccc(Br)cc4)s3)CC2)cc1	-8.09%
COc1ccc(-n2cnnc2SCC(=O)Nc2cccc([N+](=O)[O-])c2)cc1	-9.51%
Cc1ccc2c(c1)C(c1ccccc1)N(C(=O)c1ccc(S(=O)(=O)N3CCOCC3)cc1)CC(=O)N2 (centres undefined)	56.5% (active)
CC1(C)C(c2cccs2)=[N+]([O-])C2(CCCCC2=O)N1O (centres undefined)	-6.22%
COC(=O)C1C(=O)NCC1c1ccc(C)cc1 (centres undefined)	6.72%
NC(=O)C1CCN(C(=O)COc2cccc3cccnc23)CC1	-6.58%
COc1ccc(C(=O)NCC(=O)N/N=C/c2ccc([N+](=O)[O-])s2)cc1OC	97% (active)
O=C(CC(O)(C(F)(F)F)C(F)(F)F)Nc1ccc(Cl)c(Cl)c1	100% (active)
Cc1nc(N2CCCCC2)sc1C=O	6.31%

Compound	inhibition
N#Cc1c(N)nc2c(c1N)CC(C(F)(F)F)O2 (centres undefined)	1.43%
CC1(C)CC(=O)c2ccc(O)cc2O1	-5.54%
CCSC1=NCCN1S(=O)(=O)c1ccc(F)cc1	-0.73%
CC1=CC=CN2C1=NC(=O)CC2(C)C(=O)N(CC(=O)NC1CCCC1)c1ccccc1C (centres undefined)	2.29%
O=C(NCCN1CCOCC1)Nc1cccc(Cl)c1	-0.08%
Cc1ccc(-c2cc(C(F)(F)F)n3ncc(C(=O)N4CCCCC4c4cccnc4)c3n2)cc1 (centres undefined)	89.6% (active)
COc1cccc2c(N/N=C/c3ccco3)cc(C)nc12	2.22%
CCC(=O)c1ccc(OCC(O)Cn2nc(C)c(C(C)=O)c2C)cc1 (centres undefined)	-1.66%
O=C(NCc1ccco1)C(=O)c1cn(CC(=O)N2CCCCCC2)c2ccccc12	5.44%
CCS(=O)(=O)Nc1ccc(C2=NN(C(C)=O)C(c3cccs3)C2)cc1 (centres undefined)	0.67%
Cc1nn(CC(=O)NCc2ccccn2)c(C)c1[N+](=O)[O-]	-2.73%
O=C(CN1C(=O)NC2(CCCC2)C1=O)NCC1CCCO1 (centres undefined)	-4.12%
O=C(Cc1ccc(Cl)cc1)NCc1nc(-c2ccccc2)no1	-1.26%
CCN(CC)CCNc1ccc(Cl)cc1[N+](=O)[O-]	52.1% (active)
Cc1cc(C)nc(NNC2=CC(=O)CC(C)(C)C2)n1	-7.56%
COc1ccc(O)c(C(=O)c2cnc3onc(C(C)C)c3c2)c1	-0.73%
CCC(C)NC(=O)CN(C1CCCCC1)S(C)(=O)=O (centres undefined)	1.28%
NC(=O)COC(=O)/C=C/c1ccc2ccccc2n1	8.85%
O=C(/C=C/c1ccc(Cl)c([N+](=O)[O-])c1)c1cccnc1	100% (active)
Cc1nn(-c2ccccc2)c(-n2cccc2)c1C(=O)O	-0.36%

— PubChem BioAssay AID1063 (University of Pittsburgh Molecular Library Screening Center, 2008)
